KB-3-1 tox: kills parental KB-3-1 adenocarcinoma cells | AID 1347075 | KB-3-1 viability, CellTiter-Glo ATP luminescence, 72 h | Potency, µM (titrated, usually from 46.1 µM), actives largely listed as cytotoxic | actives 1.4% (n = 400,000); also: nearly all actives have a fitted effect of over 60% in size
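Parental KB-3-1 adenocarcinoma cells in phenol-red-free DMEM with 10% FBS were pin-treated with compounds at several concentrations, incubated 72 h at 37 °C, and viability read by CellTiter-Glo luminescence; concentration-effect curves were fitted after normalization.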
HT1080 IDH1KD tx: HT-1080 IDH1 knockdown cell toxicity (counter line); Potency, µM (series often up to 46.1 µM), hits mostly cytotoxic; actives 2% (n = 360,000); HT-1080 IDH1 knockdown viability, ATP luminescence, 48 h
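CellTiter-Glo luminescence after 48 h compound exposure at 37 degrees C of IDH1-knockdown HT-1080 cells in 5% FBS RPMI. %Activity scaled between DMSO wells and cell-free media wells, with curves fitted and assigned curve classes.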
KB-V1 MDR tox: KB-V1 MDR subline cytotoxicity; actives 3.4% (n = 400,000); Potency, µM (series often up to 46.1 µM), usual class: cytotoxic; AID 1347076; KB-V1 MDR cells viability, CellTiter-Glo, 72 h; also: nearly all actives have a fitted effect of over 60% in size
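qHTS viability screen in drug-selected KB-V1 MDR cells: 72 h compound treatment at 37 degrees C, ATP luminescence end point.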
SW480 rereplic: induces DNA re-replication in SW480 colon adenocarcinoma cells; SW480 DNA re-replication, Hoechst DNA content imaging, 48 h; Potency, µM (series often up to 46.1 µM), most hits filed as activators; actives 1.8% (n = 340,000); also: nearly all actives have a fitted effect of over 55% in size
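Quantitative HTS format with DMSO vehicle controls; 48 hr drug incubation at 37 C, then 40 min Hoechst staining and scanning imager measurement at 405 nm excitation.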
HT1080NT lethal: kills 2HG-producing HT-1080-NT fibrosarcoma cells. HT-1080-NT fibrosarcoma viability, CellTiter-Glo ATP luminescence, 48 h. Potency, µM (top dose mostly 46.1 µM), usual class: cytotoxic. actives 1.6% (n = 360,000);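 also: NT is the 2HG producing partner of a matched IDH1 knockdown line; nearly all actives have a fitted effect of over 55% in size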
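Viability by CellTiter-Glo luminescence after 48 h compound exposure at 37C of HT-1080-NT cells (750/well, RPMI, 5% FBS). % activity scaled between DMSO wells and medium-only wells, then curve-fitted and categorized by curve class.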
MCF10A rerep: DNA re-replication induction in MCF 10a cells; MCF 10A DNA re-replication, Hoechst nuclear intensity, 48 h; actives 2.9% (n = 350,000); Potency, µM (titrated, usually from 46.1 µM), most hits filed as activators; AID 624296; also: nearly all actives have a fitted effect of over 50% in size
Each line names hits and unclear results; the compound was inactive in the other large screens. In the library only some 7.9% were active in any assay of this set; here they are far more common. Calls follow the shape of the dose curve; as a rule, active = well fitted curve in the direction sought with a large enough effect; inconclusive = small, poorly fitted or top-dose-only effect, or another doubt; inactive = no such curve, though single readings can be large; an effect the other way counts as inactive or inconclusive.

COc1ccc(OCc2nc3c4c(ncn3n2)-c2ccccc2CC42CCCC2)cc1	KB-V1 MDR tox 12µM
O=C(c1ccccc1)c1ccc2nc(Nc3cc(Cl)ccc3O)c3nncn3c2c1	KB-V1 MDR tox inconclusive (no result: HT1080 IDH1KD tx, SW480 rereplic, HT1080NT lethal, MCF10A rerep)
COc1cccc(C(=O)NN/C(C)=C/C(=O)C(F)(F)C(F)(F)C(F)(F)F)c1	KB-3-1 tox inconclusive, HT1080 IDH1KD tx 14.6µM, SW480 rereplic inconclusive, HT1080NT lethal inconclusive, MCF10A rerep inconclusive
CCOC(=O)C1=C(Nc2ccccc2)CC(C)(O)C(C(=O)OCC)C1c1ccc(Cl)cc1 (centres undefined)	KB-3-1 tox inconclusive, KB-V1 MDR tox 21µM, MCF10A rerep inconclusive
O=C1c2ccccc2NC(c2cccc(F)c2)N1Cc1ccco1 (centres undefined)	HT1080 IDH1KD tx inconclusive, MCF10A rerep inconclusive
COc1cc(/C=C/c2ccc3cccc([N+](=O)[O-])c3n2)ccc1OCC#N	none
CCN(CC)S(=O)(=O)c1ccc(-c2nnc(SCC(=O)N3c4ccccc4CC3C)n2CC)cc1 (centres undefined)	KB-V1 MDR tox 21µM
O=C(N/N=C/c1cn(-c2ccccc2)nc1-c1cccs1)c1ccccc1F	KB-3-1 tox inconclusive, HT1080 IDH1KD tx inconclusive, KB-V1 MDR tox 21µM, SW480 rereplic inconclusive, MCF10A rerep inconclusive
O=C(Cc1c(Sc2ccccc2)c2ccccc2n1Cc1ccccc1)NCCO	MCF10A rerep 20.6µM
OCCN1CCN(CC(O)COc2ccc(Cl)cc2)CC1 (centres undefined)	MCF10A rerep inconclusive
CCN(CC)c1nc(NNC(=O)c2ccccc2)nc(N(CC)CC)n1	none
COc1ccc(Cn2c(=O)cc(N)n(-c3ccccc3C)c2=O)cc1	KB-3-1 tox inconclusive, HT1080 IDH1KD tx 16µM, SW480 rereplic 15µM, HT1080NT lethal 21µM, MCF10A rerep inconclusive
Cc1sc2ncnc(N3CCC(C(=O)Nc4nc(-c5cccs5)cs4)CC3)c2c1C	KB-3-1 tox inconclusive, KB-V1 MDR tox 5.2µM, MCF10A rerep inconclusive
COc1ccc(N2CCN(S(=O)(=O)CCNC(=O)COc3ccccc3OC)CC2)cc1	none
Cc1ccc2nc(SCC(=O)c3c(N)n(C4CC4)c(=O)[nH]c3=O)[nH]c2c1	none
O=C(c1ccc2ncsc2c1)N1CCN(c2cccc(C(F)(F)F)c2)CC1	KB-3-1 tox inconclusive, HT1080 IDH1KD tx 8.2µM, KB-V1 MDR tox inconclusive, SW480 rereplic inconclusive, HT1080NT lethal 8.2µM, MCF10A rerep 13µM
O=c1oc2ccc(Br)cc2cc1S(=O)(=O)c1ccc(F)cc1	KB-3-1 tox 29.1µM, HT1080 IDH1KD tx 14.6µM, KB-V1 MDR tox inconclusive, HT1080NT lethal inconclusive, MCF10A rerep 5.17µM
Cc1ccc(S(=O)(=O)Nc2ccc(-c3csc(-c4ccccc4)n3)cc2)cc1	KB-V1 MDR tox inconclusive, SW480 rereplic inconclusive, MCF10A rerep 12µM
C=CC[C@H](CC(=O)N(CCO)Cc1ccccc1)C(=O)N[C@@H](COC(=O)[C@@H](CC=C)Cc1ccc(F)cc1)Cc1c[nH]c2ccccc12	HT1080 IDH1KD tx inconclusive, SW480 rereplic 21µM, HT1080NT lethal inconclusive, MCF10A rerep 18µM
O=C(Nc1nnc([C@H]2C[C@H](O)[C@@H](CO)O2)s1)Nc1cccc2c1CCCC2	none (no result: SW480 rereplic, MCF10A rerep)
COc1cc(C(=O)Nc2ccccc2C2COC(=O)C2=N)cc(OC)c1OC (centres undefined)	KB-V1 MDR tox 12µM
Cc1scc(-c2n[nH]c(=S)n2C(C)c2ccccc2)c1C (centres undefined)	KB-3-1 tox inconclusive, KB-V1 MDR tox inconclusive, MCF10A rerep 10µM
COc1ccc(Cl)cc1S(=O)(=O)N1CCN=C1Cc1ccccc1	none
Cc1cc(NC(=O)CCCSc2nc(-c3ccco3)cc(C(F)(F)F)n2)n(-c2ccccc2)n1	HT1080 IDH1KD tx inconclusive, KB-V1 MDR tox 2.91µM
Cc1ccc(S(=O)(=O)c2nnn(CC(=O)Nc3ccccc3C)c2N)cc1C	none (no result: HT1080 IDH1KD tx, SW480 rereplic, HT1080NT lethal, MCF10A rerep)
CCc1ccc(/C=C2\SC(=S)N(CCCC(=O)N3CCN(C)CC3)C2=O)cc1	HT1080 IDH1KD tx inconclusive (no result: SW480 rereplic, MCF10A rerep)
O=S(=O)(CCn1cccc1)CCn1cccc1	SW480 rereplic inconclusive
COc1ccc(CCNS(=O)(=O)c2ccc3[nH]c(=O)[nH]c3c2)cc1	none
COc1cccc(/C=C/C(=O)NNC(=O)CCN2CCN(Cc3ccccc3)CC2)c1	KB-3-1 tox 23.1µM, SW480 rereplic 3.66µM, MCF10A rerep inconclusive
CCOc1ccc(S(=O)(=O)N2CCN(C(=O)COc3ccc(Br)cc3)CC2)cc1	KB-3-1 tox inconclusive, HT1080 IDH1KD tx inconclusive
O=C(C1CCN(S(=O)(=O)c2cccs2)CC1)N1CCCCC1	none
CNc1snc(C)c1C(=O)OC(C)C(=O)Nc1cccc(C)c1 (centres undefined)	KB-V1 MDR tox inconclusive
COc1ccc(OC)c(NS(=O)(=O)c2ccc(NC(=O)c3ccc(NS(C)(=O)=O)cc3)cc2)c1	KB-3-1 tox 16.4µM, MCF10A rerep inconclusive
COc1cc(OC)c(NS(=O)(=O)c2ccc(Cl)c(C(=O)OC(C)C(=O)N3CCCC3)c2)cc1Cl (centres undefined)	KB-3-1 tox 16.4µM, HT1080 IDH1KD tx inconclusive, KB-V1 MDR tox 2.31µM, MCF10A rerep inconclusive
COc1cccc(/C=N/n2c(N)c(S(=O)(=O)c3cccs3)c3nc4ccccc4nc32)c1	none
Cc1ccc(CNS(=O)(=O)c2ccc(F)c(C(=O)Nc3ccc(C)c(F)c3)c2)cc1	none (no result: HT1080 IDH1KD tx, SW480 rereplic, HT1080NT lethal, MCF10A rerep)
O=C(Cc1n[nH]c(=O)c2ccccc12)OCC(=O)c1ccc2c(c1)OCCO2	KB-3-1 tox 1.5µM, HT1080 IDH1KD tx 8.2µM, KB-V1 MDR tox inconclusive, SW480 rereplic 4.6µM, HT1080NT lethal inconclusive, MCF10A rerep 2.1µM
Cc1ccc(S(=O)(=O)NCCN2CCOCC2)c(C)c1	none
CC(Nc1cccnc1)=C(C#N)C#N	KB-V1 MDR tox inconclusive
Cc1ccccc1NC(=O)c1ccc(CN(c2ccccc2)S(=O)(=O)c2ccccc2)cc1	KB-V1 MDR tox 10µM
COc1ccc2c(c1)C1=NN(/C(C)=C/C(C)=O)C(c3ccc(F)cc3)C1CC2 (centres undefined)	KB-V1 MDR tox 21µM, MCF10A rerep inconclusive
COc1ccccc1N=C1SC(C(=O)Nc2cccc(Cl)c2Cl)C(N)=C1C(N)=O (centres undefined)	KB-3-1 tox inconclusive, HT1080 IDH1KD tx inconclusive, KB-V1 MDR tox 3.7µM, SW480 rereplic 23µM, HT1080NT lethal 15µM, MCF10A rerep 12µM
COC(=O)C(=Cc1ccc(-c2ccsc2C(=O)OC)o1)C(=O)OC	KB-3-1 tox inconclusive, HT1080 IDH1KD tx 21µM, SW480 rereplic 5.8µM, HT1080NT lethal inconclusive, MCF10A rerep 26µM
CCn1ccc2cc(S(=O)(=O)N3CCCN(C(=O)Nc4cccc(SC)c4)CC3)ccc21	KB-V1 MDR tox inconclusive (no result: HT1080 IDH1KD tx, SW480 rereplic, HT1080NT lethal, MCF10A rerep)
CC1CCC(C(C)C)C(OCC(O)CN2CCOCC2)C1 (centres undefined)	KB-3-1 tox inconclusive
CC(C)(C)c1nc(-c2ccccc2)nc2c1OCCC2	KB-V1 MDR tox inconclusive, MCF10A rerep 25.9µM
O=C(O)Cn1c(=O)c2cccn2c2ccccc21	KB-V1 MDR tox inconclusive
COc1cc(C(=O)N/N=C/c2ccc(OC(=O)c3ccccc3)c(OC)c2)ccc1O	KB-3-1 tox inconclusive, SW480 rereplic 21µM
Cc1noc(C)c1COc1ccccc1C(=O)NCCc1ccc(Cl)cc1	KB-V1 MDR tox inconclusive
